Laboratory results reported in PubChem BioAssay (NCI).
About 79,000 compounds went through this panel and 15% of them were active in at least one assay; those are over-represented in the sample as a whole. The source made the active and inactive calls. Cut-off read from the data, not from the text of the source: active = growth inhibition above about 70%; inactive = the rest.

Legend:
[1] = NCI Yeast Anticancer Drug Screen. Data for the rad52 strain (AID 147);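 note: 0% = growth of vehicle-treated control cultures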; details: S. cerevisiae rad52 mutant growth inhibition, hits give high values
How it was run: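 Yeast strain carrying a DNA damage repair alteration was exposed to test compounds. Growth inhibition was measured relative to vehicle-treated controls.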

[2] = NCI Yeast Anticancer Drug Screen. Data for the wt1 strain (AID 149);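 note: 0% = growth of vehicle-treated wt1 cultures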; details: S. cerevisiae wt1 strain (SPY 50644) growth inhibition, hits give high values
How it was run: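 Compounds are added to wt1 yeast cultures. Growth is then measured. Inhibition is expressed relative to vehicle-treated controls.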

[3] = NCI Yeast Anticancer Drug Screen. Data for the rad50EPP+ strain (AID 151);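 note: 0% = growth of vehicle-treated control cultures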; details: S. cerevisiae rad50 mutant strain, hits give high values
How it was run: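 Yeast strain carrying rad50 alteration (rad50EPP+) exposed to compounds; growth inhibition measured relative to vehicle-treated controls.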

[4] = NCI Yeast Anticancer Drug Screen. Data for the mgt1 strain (AID 153); details: S. cerevisiae mgt1 mutant growth inhibition, hits give high values
How it was run: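 Yeast mgt1 strain (DNA repair/cell-cycle alteration panel) exposed to compounds; growth inhibition measured relative to vehicle-treated controls.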

[5] = NCI Yeast Anticancer Drug Screen. Data for the rad50 strain (AID 155);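 note: 0% = growth of vehicle-only cultures of the same strain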; details: S. cerevisiae rad50 strain growth inhibition, hits give high values
How it was run: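 Inhibition values express reduced yeast growth in compound-treated cultures relative to vehicle-treated controls.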

[6] = NCI Yeast Anticancer Drug Screen. Data for the mec2-1 strain (AID 157); details: S. cerevisiae mec2-1 strain, hits give high values
How it was run: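 mec2-1 yeast strain, carrying an alteration in DNA damage repair or cell cycle control, was exposed to compounds; growth inhibition was measured relative to vehicle-treated controls.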

[7] = NCI Yeast Anticancer Drug Screen. Data for the rad14 strain (AID 159);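 note: 0% = growth of vehicle-treated control cultures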; details: S. cerevisiae rad14 strain growth inhibition, hits give high values
How it was run: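 A mutant yeast strain defective in DNA damage repair is treated with compound; inhibition of its growth is scored against untreated, vehicle-exposed cultures.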

[8] = NCI Yeast Anticancer Drug Screen. Data for the sgs1 mgt1 strain (AID 161);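 note: 0% = growth of cultures given vehicle only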; details: S. cerevisiae sgs1 mgt1 strain, hits give high values
How it was run: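 Yeast cells carrying a defined DNA-repair defect were exposed to test compounds. Growth inhibition was measured relative to vehicle-treated controls.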

[9] = NCI Yeast Anticancer Drug Screen. Data for the CLN2oe strain (AID 163);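 note: 0% = growth of vehicle-only control cultures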; details: S. cerevisiae CLN2oe strain, hits give high values
How it was run: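 Yeast cells carrying a defined cell-cycle control alteration were exposed to test compounds. Growth inhibition was scored against vehicle-treated control cultures.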

[10] = NCI Yeast Anticancer Drug Screen. Data for the cln2 rad14 strain (AID 165);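 note: 0% = growth equal to vehicle treated cultures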; details: S. cerevisiae cln2 rad14 strain, hits give high values
How it was run: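 Yeast carrying cln2 and rad14 alterations (cell cycle control and DNA damage repair) were exposed to compounds. Growth inhibition was measured against vehicle-treated controls.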

[11] = NCI Yeast Anticancer Drug Screen. Data for the bub3 strain (AID 167); details: S. cerevisiae bub3 mutant strain, hits give high values
How it was run: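 Steps: expose the mutant yeast strain to compound; grow alongside vehicle-treated cultures; measure growth; express inhibition against the vehicle cultures.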

[12] = NCI Yeast Anticancer Drug Screen. Data for the wt2 strain (AID 169);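 note: 0% = growth of vehicle-treated yeast cultures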; details: S. cerevisiae wt2 strain growth inhibition, hits give high values
How it was run: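 Yeast cells were exposed to test compounds, and growth inhibition was measured relative to vehicle-treated controls.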

[13] = NCI Yeast Anticancer Drug Screen. Data for the mlh1 strain (AID 171);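 note: 0% = growth of vehicle-treated control cultures of the same strain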; details: S. cerevisiae mlh1 strain growth inhibition, hits give high values
How it was run: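 Yeast carrying a defined genetic alteration in DNA damage repair or cell cycle control were exposed to test compounds. Growth inhibition was measured relative to vehicle-treated controls.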

[14] = NCI Yeast Anticancer Drug Screen. Data for the sgs1 strain (AID 173);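 note: 0% = growth of vehicle-only control cultures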; details: S. cerevisiae sgs1 mutant, hits give high values
How it was run: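 Yeast mutant strains carrying defined defects in DNA damage repair or cell cycle control were exposed to test compounds. Growth inhibition was scored against vehicle-treated controls.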

[15] = NCI Yeast Anticancer Drug Screen. Data for the mlh1 rad18 strain (AID 175); details: S. cerevisiae mlh1 rad18 strain growth inhibition, hits give high values
How it was run: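 Growth inhibition of the yeast strain was measured after compound exposure and expressed relative to vehicle-treated controls. The strain carries defined defects in DNA damage repair.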

[16] = NCI Yeast Anticancer Drug Screen. Data for the rad18 strain (AID 177); details: S. cerevisiae rad18 mutant growth inhibition, hits give high values
How it was run: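 Yeast carrying a defined DNA damage repair alteration were exposed to compounds. Growth inhibition was expressed relative to vehicle-treated controls.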

[17] = at 5.0 µM (retest, dose inferred, filed as 0.5)
[18] = at 50.0 µM (retest, dose inferred, filed as 5.0)

Measured: growth inhibition

CN(C)CCNc1ccc2ncn3c4ccc(O)cc4c(=O)c1c23
inactive: [1]; at 1.2 µM -10% | [1]; at 3.7 µM 3% | [1]; at 11.0 µM 4% | [1]; at 33.0 µM 3% | [1]; at 100.0 µM 30% | [2]; at 1.2 µM -21% | [2]; at 3.7 µM -6% | [2]; at 11.0 µM -21% | [2]; at 33.0 µM 0% | [2]; at 100.0 µM -27% | [3]; at 1.2 µM -33% | [3]; at 3.7 µM -12% | [3]; at 11.0 µM -21% | [3]; at 33.0 µM -1% | [3]; at 100.0 µM 5% | [4]; at 1.2 µM -5% | [4]; at 3.7 µM 7% | [4]; at 11.0 µM -19% | [4]; at 33.0 µM -10% | [4]; at 100.0 µM 2% | [5]; at 1.2 µM -14% | [5]; at 3.7 µM 4% | [5]; [17] 50% | [5]; at 11.0 µM -6% | [5]; at 33.0 µM 8% | [5]; at 50.0 µM -17.1% | [5]; at 100.0 µM 22% | [6]; at 1.2 µM -12% | [6]; at 3.7 µM -7% | [6]; [17] 0% | [6]; at 11.0 µM -4% | [6]; at 33.0 µM -9% | [6]; [18] 7% | [6]; at 50.0 µM -10.1% | [6]; at 100.0 µM -20% | [7]; at 1.2 µM -35% | [7]; at 3.7 µM -35% | [7]; at 11.0 µM -31% | [7]; at 33.0 µM -30% | [7]; at 100.0 µM -23% | [8]; [17] 13% | [8]; [18] 7% | [8]; at 50.0 µM -10.6% | [9]; at 1.2 µM -12% | [9]; at 3.7 µM 1% | [9]; at 11.0 µM 9% | [9]; at 33.0 µM 13% | [9]; at 100.0 µM 8% | [10]; [17] 9% | [10]; [18] 12% | [10]; at 50.0 µM 27.6% | [11]; at 1.2 µM -19% | [11]; at 3.7 µM -12% | [11]; [17] 11% | [11]; at 11.0 µM -14% | [11]; at 33.0 µM 3% | [11]; [18] 11% | [11]; at 50.0 µM -1% | [11]; at 100.0 µM 7% | [12]; at 1.2 µM -8% | [12]; at 3.7 µM -3% | [12]; at 11.0 µM -2% | [12]; at 33.0 µM -8% | [12]; at 100.0 µM -11% | [13]; at 1.2 µM -23% | [13]; at 3.7 µM -21% | [13]; at 11.0 µM -15% | [13]; at 33.0 µM -4% | [13]; at 100.0 µM -8% | [14]; at 1.2 µM -21% | [14]; at 3.7 µM -17% | [14]; at 11.0 µM -3% | [14]; at 33.0 µM -16% | [14]; at 100.0 µM -23% | [15]; [17] 4% | [15]; [18] 12% | [15]; at 50.0 µM -48.5% | [16]; at 1.2 µM -23% | [16]; at 3.7 µM -1% | [16]; at 11.0 µM -9% | [16]; at 33.0 µM -12% | [16]; at 100.0 µM -12%
active: [5]; [18] 86%

CCCCCCC1OCC(O)C(OCCCC)O1 (stereo unspecified)
inactive: [1]; at 1.2 µM -3% | [1]; at 3.7 µM -4% | [1]; at 11.0 µM -2% | [1]; at 33.0 µM -4% | [1]; at 100.0 µM -4% | [2]; at 1.2 µM -4% | [2]; at 3.7 µM -3% | [2]; at 11.0 µM -5% | [2]; at 33.0 µM -8% | [2]; at 100.0 µM -10% | [3]; at 1.2 µM -8% | [3]; at 3.7 µM -4% | [3]; at 11.0 µM 2% | [3]; at 33.0 µM 3% | [3]; at 100.0 µM 50% | [4]; at 1.2 µM -6% | [4]; at 3.7 µM -4% | [4]; at 11.0 µM -4% | [4]; at 33.0 µM -6% | [4]; at 100.0 µM -3% | [5]; at 1.2 µM -5% | [5]; at 3.7 µM -11% | [5]; [17] -15% | [5]; at 11.0 µM -4% | [5]; at 33.0 µM -3% | [5]; [18] 3% | [5]; at 50.0 µM -0.55% | [5]; at 100.0 µM 1% | [6]; at 1.2 µM -2% | [6]; at 3.7 µM -3% | [6]; [17] -11% | [6]; at 11.0 µM -2% | [6]; at 33.0 µM -5% | [6]; [18] -35% | [6]; at 50.0 µM -13.7% | [6]; at 100.0 µM -4% | [7]; at 1.2 µM -5% | [7]; at 3.7 µM -4% | [7]; at 11.0 µM -4% | [7]; at 33.0 µM -3% | [7]; at 100.0 µM 0% | [8]; [17] -4% | [8]; [18] 16% | [8]; at 50.0 µM 11.2% | [9]; at 1.2 µM -5% | [9]; at 3.7 µM -3% | [9]; at 11.0 µM -12% | [9]; at 33.0 µM -8% | [9]; at 100.0 µM -7% | [10]; [17] -10% | [10]; [18] 60% | [10]; at 50.0 µM 0.05% | [11]; at 1.2 µM -5% | [11]; at 3.7 µM -6% | [11]; [17] -6% | [11]; at 11.0 µM -8% | [11]; at 33.0 µM -10% | [11]; [18] 15% | [11]; at 50.0 µM -8.05% | [11]; at 100.0 µM -12% | [12]; at 1.2 µM -4% | [12]; at 3.7 µM -5% | [12]; at 11.0 µM -6% | [12]; at 33.0 µM -7% | [12]; at 100.0 µM -7% | [13]; at 1.2 µM 0% | [13]; at 3.7 µM -1% | [13]; at 11.0 µM 0% | [13]; at 33.0 µM 1% | [13]; at 100.0 µM 6% | [14]; at 1.2 µM -4% | [14]; at 3.7 µM -1% | [14]; at 11.0 µM 0% | [14]; at 33.0 µM 0% | [14]; at 100.0 µM 4% | [15]; [17] 2% | [15]; [18] -4% | [15]; at 50.0 µM -15.8% | [16]; at 1.2 µM -3% | [16]; at 3.7 µM 1% | [16]; at 11.0 µM -1% | [16]; at 33.0 µM -2% | [16]; at 100.0 µM 1%
